Screening data from PubChem BioAssay.
KCNQ2 pot: enhances the rat KCNQ2 potassium channel. hit rate 0.54% among 310,000. CHO-K1 KCNQ2, FluxOR thallium flux fluorescence; active compounds read high. B-score at 10 µM. AID 2239;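 active = fluorescence ratio B-score at least 3 SD of library B-scores, with initial fluorescence B-score within 3 of them, cut at about 5.3 in these data; same plate scores as AID 2156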;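 note: B-score of peak minus minimum over baseline fluorescence ratio after K+ and Tl+ stimulus; positive B-score means potentiation of KCNQ2 with more thallium influx and brighter signal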
KCNQ2 inh: blocks the rat KCNQ2 potassium channel. CHO-K1 KCNQ2, FluxOR thallium flux, 20 min; active compounds read low. B-score at 10 µM. hit rate 1.1% among 310,000. AID 2156;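 active = fluorescence ratio B-score at most minus 3 library SDs, with starting brightness B-score within 2 library SDs, cut at about -5.5 in these data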
Kir21 conf inh: confirmation of mouse Kir2.1 potassium channel inhibitors; shares compounds with KCNQ2 pot; Kir2.1-expressing cells, FluxOR thallium flux fluorescence; active compounds read low; Tl flux remaining, % of negative control (active compounds read low), % at 10 µM; hit rate 41% among 2,300; AID 2032;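 active = Primary-screen hit whose thallium flux fell at least 3 control SD below untreated wells in both duplicates, with normal baseline fluorescence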
Target sequence (P35561 whole entry, looked up): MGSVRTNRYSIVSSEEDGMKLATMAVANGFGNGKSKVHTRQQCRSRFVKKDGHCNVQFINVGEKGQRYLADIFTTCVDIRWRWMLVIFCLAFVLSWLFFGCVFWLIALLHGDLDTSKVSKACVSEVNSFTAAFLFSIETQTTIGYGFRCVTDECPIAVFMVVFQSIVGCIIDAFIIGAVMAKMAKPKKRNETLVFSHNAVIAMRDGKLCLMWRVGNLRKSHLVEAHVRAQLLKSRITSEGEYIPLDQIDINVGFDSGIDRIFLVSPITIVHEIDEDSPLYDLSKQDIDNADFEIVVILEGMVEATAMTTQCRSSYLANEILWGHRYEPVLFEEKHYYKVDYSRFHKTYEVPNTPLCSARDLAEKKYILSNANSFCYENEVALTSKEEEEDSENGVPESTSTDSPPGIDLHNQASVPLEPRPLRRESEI
HEK293 Tl flux: parental HEK293 activity in Kir2.1 inhibitor counter-screen | parental HEK293 cells, FluxOR thallium flux fluorescence; 0% = unstimulated blank wells | shares compounds with KCNQ2 pot | FluxOR signal as % of negative control (100 = no effect), % at 10 µM | hit rate 19% among 2,300;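 active = dye signal at least 3 control SD above or below untreated wells in both duplicates, raw fluorescence within 3, either direction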;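 note: percent is based on the flux ratio of peak minus minimum fluorescence over baseline F0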
CHO-K1 ctr: alters thallium flux in parental CHO-K1 cells, KCNQ2 counter-screen; shares compounds with KCNQ2 pot; FluxOR thallium flux fluorescence; zero = vehicle mean+3SD, 100% = vehicle-minus-blank window; activity increase over 3SD of controls, % at 10 µM; hit rate 43% among 1,200; AID 2282;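 active = signal rise of at least 3 SD above the untreated control mean, in both duplicate wells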;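 note: counter screen of KCNQ2 potentiator hits so any rise reflects channel-independent effects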
KCNQ1 sel pot: human KCNQ1 counter-target activity of KCNQ2 potentiators; activation over 3SD threshold, % at 10 µM; hit rate 28% among 1,200; CHO KCNQ1 stable, FluxOR thallium flux fluorescence; beyond 3SD, as % of vehicle-control signal; AID 2283; shares compounds with KCNQ2 pot;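 active = fluorescence ratio rise of at least 3 SD of vehicle wells above their mean, in both replicate wells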
KCNQ2 pot confirm: confirmation of rat KCNQ2 potassium channel potentiators; shares compounds with KCNQ2 pot; CHO-KCNQ2 cells, FluxOR thallium flux fluorescence; potentiation, less the hit threshold, % at 10 µM; hit rate 68% among 1,200;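 active = fluorescence ratio rising 3 SD or more over the vehicle control mean in both replicates, plus primary screen hit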;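 note: peak minus minimum thallium fluorescence divided by baseline after K/Tl stimulus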
Kir2-1 sel: tests whether KCNQ2 potentiators also affect mouse Kir2.1; shares compounds with KCNQ2 pot; HEK293 Kir2.1, FluxOR thallium flux fluorescence; activity over 3SD threshold, % at 10 µM; hit rate 2% among 1,200;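 active = fluorescence ratio rise of at least 3 SD above the vehicle-control mean, seen in both replicates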
KCNQ2 W236L pot: KCNQ2 potentiators acting on retigabine-insensitive rat KCNQ2 W236L mutant; shares compounds with KCNQ2 pot; CHO KCNQ2-W236L, automated patch clamp current; current increase over 3SD of negative controls (%), active compounds read high, % at 25 µM; hit rate 10% among 940; AID 2558;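 active = current increase at least 3 SD of the untreated controls above them in both duplicate recordings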
A number is an active result; . = inactive; / = not tested or not shown. This is a sample that favours compounds with a hit; in the whole collection about 1.6% have one here.

SMILES | KCNQ2 pot | KCNQ2 inh | Kir21 conf inh | HEK293 Tl flux | others
N/C(=N\OC(=O)CCC1CCCC1)c1ccc([N+](=O)[O-])cc1 | . | . | / | /
Cc1cc(C)n(/N=C/c2cc(Cl)cc(Cl)c2O)c(=O)c1 | 9.8 | . | . | . | CHO-K1 ctr=.;KCNQ1 sel pot=39;KCNQ2 pot confirm=.;Kir2-1 sel=.
O=S1(=O)CCC(N=Nc2c(O)n(Cc3ccccc3)c3ccccc23)C1 (configuration not stated) | / | . | / | /
CCC(C)c1ccccc1OCCCNC1CCCC1 (configuration not stated) | . | . | 63.0% | .
NC(=O)c1cccc2c3c([nH]c12)CCCC3 | . | . | / | /
Cc1ccc(-n2nc3c(c2NC(=O)/C=C\c2ccc4c(c2)OCO4)CSC3)c(C)c1 | / | . | / | /
COc1ccc2nccnc2c1[N+](=O)[O-] | / | . | / | /
CC1CCCCC1n1c(=S)[nH]c2ccccc2c1=O (configuration not stated) | 6.64 | . | . | 207.5% | CHO-K1 ctr=0.6;KCNQ1 sel pot=19.8;KCNQ2 pot confirm=19.1;Kir2-1 sel=.;KCNQ2 W236L pot=.
O=C(O)CC1(CC(=O)Nc2ccc3ccccc3c2)CCCCC1 | / | . | / | /
O=C(Nc1nnc(-c2ccc3c(c2)CCCC3)o1)c1ccccc1 | 7.1 | . | . | 289% | CHO-K1 ctr=.;KCNQ1 sel pot=.;KCNQ2 pot confirm=8.6;Kir2-1 sel=.;KCNQ2 W236L pot=.
O=C(c1ccc(O)cc1)c1ccc(O)cc1O | . | . | / | /
Cc1ccc(/C=C2/NC(=O)N(Cc3ccccc3F)C2=O)s1 | / | . | / | /
CCn1c(SCCOc2ccc(Cl)cc2)nnc1-c1cccs1 | / | . | 69% | .
COc1cc(NC(=O)COC(=O)c2cnccn2)c(C)cc1[N+](=O)[O-] | / | . | / | /
CC(CC(=O)NCc1ccc(Cl)cc1)c1ccccc1 (configuration not stated) | 5.9 | . | . | . | CHO-K1 ctr=.;KCNQ1 sel pot=.;KCNQ2 pot confirm=.;Kir2-1 sel=.;KCNQ2 W236L pot=.
O=C(CSc1cccc[n+]1[O-])N1CCCc2ccccc21 | 14.9 | . | . | . | CHO-K1 ctr=.;KCNQ1 sel pot=1.2;KCNQ2 pot confirm=.;Kir2-1 sel=.
CC1=C(C(=O)O)N2C(=O)C(NC(=O)c3ccccc3Cl)C2SC1 (configuration not stated) | 13 | . | . | . | CHO-K1 ctr=4.5;KCNQ1 sel pot=.;KCNQ2 pot confirm=.;Kir2-1 sel=.
O=C(NCC(c1ccco1)N1CCOCC1)c1cccc(Cl)c1 (configuration not stated) | . | . | / | /
CC(=O)N1CCN(C(=O)c2ccc(OC3CCN(CCc4ccccc4)CC3)cc2)CC1 | . | . | / | /
Cc1[nH]c2ccccc2c1C(=O)C(=O)NCc1ccco1 | . | . | / | /
COc1ccc(/C=N/NC(=O)COc2ccccc2-c2ccccc2)cc1 | / | . | / | /
CSc1ccc(S(=O)(=O)Nc2ccc(S(=O)(=O)Nc3ccc(C)cc3)cc2)cc1 | / | . | / | /
Cc1ccc2nc(NC(=O)C3CC3C)sc2c1 (configuration not stated) | . | . | / | /
O=C1CCC(C(=O)N2CCCCO2)CN1Cc1cccc(F)c1 (configuration not stated) | / | . | / | /
COc1cc(C(=O)NCC(c2ccco2)N2CCc3ccccc32)cc(OC)c1OC (configuration not stated) | / | . | / | /
SMILES | KCNQ2 pot | KCNQ2 inh | Kir21 conf inh | HEK293 Tl flux | others
Cc1nccn1CCCNC(=O)CC1C(=O)NCCN1Cc1ccc(F)cc1Cl (configuration not stated) | . | . | / | /
CCOC(=O)c1cnc(-c2ccccc2)nc1C(F)(F)F | / | . | / | /
S=C(NCc1ccccc1)NC1CCCc2ccccc21 (configuration not stated) | / | . | . | .
COc1ccc2c(ccn2S(=O)(=O)c2ccccc2)c1 | / | . | / | /
CC(OC(=O)CNC(=O)c1ccc2ccccc2c1)C(=O)N(C)C1CCCCC1 (configuration not stated) | / | . | / | /
O=C(Nc1nccs1)c1cc2cc(Cl)ccc2oc1=O | . | . | / | /
C=CCn1c(SCc2cccc3ccccc23)nnc1-c1cccnc1 | / | . | 45% | .
